PubChem BioAssay (NCI)
This is part of a sample that, as a whole, favours compounds with a hit. Of some 83,000 tested, about 20% had one in any assay.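 Note: values are percent growth. 100 is the growth of untreated cells, values between 100 and 0 indicate rising inhibition; between -100 and 0 indicates cell death.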 Activity calls are given as the source filed them. Rule for the calls: active = growth percent below 10; inactive = the rest.

Experiments:
Test in all cases: NCI-60 one-dose screen, 48 h (100 = growth as untreated, 0 = no growth, -100 = all killed)
Details in all cases: 10 µM unless noted
SR leukemia = system: SR leukemia
RPMI-8226 leukemia = system: RPMI-8226 leukemia
OVCAR-8 ovarian = system: OVCAR-8 ovarian
OVCAR-5 ovarian = system: OVCAR-5 ovarian
SK-OV-3 ovarian = system: SK-OV-3 ovarian
IGROV1 ovarian = system: IGROV1 ovarian
OVCAR-3 ovarian = system: OVCAR-3 ovarian
HS 578T breast = system: HS 578T breast
NCI/ADR-RES ovarian = system: NCI/ADR-RES ovarian
OVCAR-4 ovarian = system: OVCAR-4 ovarian

Measured: growth

O=c1oc2cc(OS(=O)(=O)c3ccccc3)c(Cl)cc2c2c1CCCCCC2
inactive: SR leukemia 63.4% | RPMI-8226 leukemia 75.2% | OVCAR-8 ovarian 89.2% | OVCAR-5 ovarian 90.1% | SK-OV-3 ovarian 106% | IGROV1 ovarian 84.3% | OVCAR-3 ovarian 91.3% | HS 578T breast 88.6% | NCI/ADR-RES ovarian 67.4%

Nc1nc(-c2ccccc2)cs1
inactive: SR leukemia 94.5% | RPMI-8226 leukemia 109% | OVCAR-8 ovarian 100% | OVCAR-5 ovarian 98.7% | SK-OV-3 ovarian 99.4% | IGROV1 ovarian 113% | OVCAR-3 ovarian 102% | HS 578T breast 104% | NCI/ADR-RES ovarian 110%

COc1cc(C(=O)/C=C/c2cc(C(=O)c3cc(OC)c(OC)c(OC)c3)ccc2OC)ccc1N
active: SR leukemia -7.95% | RPMI-8226 leukemia -9.87% | OVCAR-8 ovarian 4.2% | OVCAR-5 ovarian -54.1% | IGROV1 ovarian -12.7% | OVCAR-3 ovarian -53% | NCI/ADR-RES ovarian 1.57%
inactive: SK-OV-3 ovarian 32.5% | HS 578T breast 46.1%

Nc1ccccc1C#C/C=C\C#Cc1cccc(O)c1
active: IGROV1 ovarian -19.5%
inactive: SR leukemia 13% | RPMI-8226 leukemia 34% | OVCAR-5 ovarian 62.6% | OVCAR-4 ovarian 45% | SK-OV-3 ovarian 74.4% | OVCAR-3 ovarian 43% | HS 578T breast 64.3% | NCI/ADR-RES ovarian 31.8%
